Laboratory results published in the supplement of paper PMC3545927.
The other results are listed elsewhere or left out. How many sequences the whole screen found active is unknown.

B1: FS-2957 (peptide)
chain: CARKAKEEGTAGNASASA
B2: FS-2034 (peptide)
chain: CARKARALGTAGNASASA
B3: FS-3184 (peptide)
chain: CARARRQLGTAGNASASA
B4: HC2361 (peptide)
chain: CAEVNCHRPSAGNASASA
B5: CS3 (peptide)
chain: CAPFDLLDFNAGNASASA
B6: HC2426 (peptide)
chain: CAMREVPCHRAGNASASA
B7: FS-217 (peptide)
chain: CAARARNKREAGNASASA
B8: FS-2265 (peptide)
chain: CARKKKHRKNAGNASASA
B9: HC958 (peptide)
chain: CAARAQAPPPAGNASASA
B10: FS-1512 (peptide)
chain: CAARARHRKNAGNASASA
B11: FS-279 (peptide)
chain: CANQRRNKREAGNASASA
B12: HC1567 (peptide)
chain: CAARAAWETAAGNASASA

Molecular target: furin, P09958
Experiment: furin cleavage Z-score vs untreated control; higher = more cleavage, active = 3.5 or more, inactive = 1 or less, 8 variable residues between constant flanks
In short: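 The cleavage Z-score is the log read count relative to furin-free reactions, lowess-adjusted and scaled by median absolute deviation. Counts came from sequencing DNA released from bead-bound 8-mer peptide–cDNA fusions after digestion with purified furin for 7.5, 15 or 30 min.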
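Note: purified furin at 1:10 enzyme:substrate in 50 mM HEPES pH 7.5.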

Sequence of furin, P09958 (P09958 whole entry): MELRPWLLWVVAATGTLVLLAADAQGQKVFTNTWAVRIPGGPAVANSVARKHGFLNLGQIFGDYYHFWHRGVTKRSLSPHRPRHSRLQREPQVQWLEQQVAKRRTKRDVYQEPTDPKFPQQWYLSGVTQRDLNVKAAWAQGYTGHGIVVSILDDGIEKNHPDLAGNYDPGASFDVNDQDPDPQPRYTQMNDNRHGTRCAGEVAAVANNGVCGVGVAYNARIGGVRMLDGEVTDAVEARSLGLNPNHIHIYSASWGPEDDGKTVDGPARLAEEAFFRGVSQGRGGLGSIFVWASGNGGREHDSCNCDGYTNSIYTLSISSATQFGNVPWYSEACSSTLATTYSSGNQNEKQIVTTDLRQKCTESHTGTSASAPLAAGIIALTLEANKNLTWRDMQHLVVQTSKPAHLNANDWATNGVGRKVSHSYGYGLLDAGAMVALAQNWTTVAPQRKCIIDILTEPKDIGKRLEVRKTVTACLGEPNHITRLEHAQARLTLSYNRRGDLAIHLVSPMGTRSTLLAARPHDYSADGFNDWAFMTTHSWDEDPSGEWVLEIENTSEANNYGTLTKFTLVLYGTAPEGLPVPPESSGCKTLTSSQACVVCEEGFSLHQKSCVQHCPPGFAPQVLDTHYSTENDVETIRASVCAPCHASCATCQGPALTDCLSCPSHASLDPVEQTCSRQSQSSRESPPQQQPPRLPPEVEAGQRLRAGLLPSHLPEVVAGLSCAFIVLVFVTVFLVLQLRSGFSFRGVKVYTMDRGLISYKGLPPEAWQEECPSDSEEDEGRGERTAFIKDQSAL

Sequence | furin cleavage Z-score (7.5 min) | furin cleavage Z-score (15 min) | furin cleavage Z-score (30 min)
B1 | -0.545 (inactive) | 1.07 | -0.377 (inactive)
B2 | 7.98 (active) | 9.85 (active) | 7.74 (active)
B3 | 4.41 (active) | 5.24 (active) | 4.88 (active)
B4 | 1.09 | 1.04 | -0.207 (inactive)
B5 | -0.762 (inactive) | -0.626 (inactive) | -1.52 (inactive)
B6 | -1.33 (inactive) | -0.795 (inactive) | -0.936 (inactive)
B7 | 9.23 (active) | 10.8 (active) | 7.52 (active)
B8 | 0.00727 (inactive) | -0.00103 (inactive) | -1.45 (inactive)
B9 | -1.14 (inactive) | -1.1 (inactive) | -1.17 (inactive)
B10 | 3.46 | 4.75 (active) | 6.6 (active)
B11 | 13.2 (active) | 11.8 (active) | 8.6 (active)
B12 | 1.07 | 0.154 (inactive) | -0.51 (inactive)
